Assay results from paper PMC4336329 (PLoS ONE, 2015).
Screen size: about 310,000 compounds; about 14,000 (4.5%) showed an effect of 50% or more. The effect is printed as a negative number. The sample as a whole holds a higher share of strong results than the screen did.
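Also: peak tail current of the secondary pulse compared with the same well before compound.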

These compounds were tested against human ether-à-go-go-related gene (hERG) potassium channel (human, UniProt Q12809) (assay: primary screen, population patch clamp on CHO cells stably expressing hERG; higher = less effect of the substance).
human ether-à-go-go-related gene (hERG) potassium channel, sequence (Q12809 whole entry, looked up): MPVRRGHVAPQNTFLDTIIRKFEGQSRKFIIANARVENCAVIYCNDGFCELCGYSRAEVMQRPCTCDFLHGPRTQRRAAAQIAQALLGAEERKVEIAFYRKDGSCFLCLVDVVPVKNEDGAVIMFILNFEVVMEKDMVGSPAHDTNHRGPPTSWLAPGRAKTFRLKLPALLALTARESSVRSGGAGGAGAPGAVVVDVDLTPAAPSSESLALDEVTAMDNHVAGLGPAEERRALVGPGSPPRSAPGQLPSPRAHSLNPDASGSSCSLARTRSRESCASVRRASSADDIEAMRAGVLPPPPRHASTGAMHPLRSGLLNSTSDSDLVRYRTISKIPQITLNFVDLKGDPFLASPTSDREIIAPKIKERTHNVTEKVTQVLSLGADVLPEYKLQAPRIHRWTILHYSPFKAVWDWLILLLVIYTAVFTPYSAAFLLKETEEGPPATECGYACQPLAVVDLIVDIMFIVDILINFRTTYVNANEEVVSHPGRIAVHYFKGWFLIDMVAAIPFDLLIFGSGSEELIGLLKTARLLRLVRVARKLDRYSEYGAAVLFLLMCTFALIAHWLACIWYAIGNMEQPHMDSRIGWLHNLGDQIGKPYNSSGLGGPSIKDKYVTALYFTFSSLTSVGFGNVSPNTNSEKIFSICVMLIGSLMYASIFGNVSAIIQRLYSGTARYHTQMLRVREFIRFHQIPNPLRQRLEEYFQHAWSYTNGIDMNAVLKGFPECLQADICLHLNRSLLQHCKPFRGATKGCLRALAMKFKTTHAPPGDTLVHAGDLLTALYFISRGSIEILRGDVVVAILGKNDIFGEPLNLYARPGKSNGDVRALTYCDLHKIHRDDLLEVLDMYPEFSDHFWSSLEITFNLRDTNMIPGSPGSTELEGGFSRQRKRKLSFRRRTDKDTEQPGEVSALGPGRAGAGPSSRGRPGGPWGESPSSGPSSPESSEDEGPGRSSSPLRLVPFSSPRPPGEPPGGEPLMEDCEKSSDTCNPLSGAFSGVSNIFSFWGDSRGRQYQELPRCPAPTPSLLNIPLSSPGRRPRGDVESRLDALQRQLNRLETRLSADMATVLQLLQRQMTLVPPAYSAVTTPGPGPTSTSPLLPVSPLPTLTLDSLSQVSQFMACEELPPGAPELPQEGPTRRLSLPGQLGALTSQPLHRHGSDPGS
With `COCCn1c(=N)c(S(=O)(=O)c2ccc(Br)cc2)cc2c(=O)n3ccccc3nc21` the “hERG current change (%, negative = inhibition) at 10uM” value was -44.3%.
In the case of `Cc1ccc(NC(=O)CSCC(=O)Nc2cc(Cl)ccc2N2CCN(C)CC2)cc1`, the “hERG current change (%, negative = inhibition) at 10uM” value is reported as -53.1%.
For `CN(Cc1nc2ccccc2[nH]1)Cc1nc(CC2CC2)no1`, the “hERG current change (%, negative = inhibition) at 10uM” value was -14.5%.
With `COc1ccc(NC(=O)CN2CCN(c3ccccc3C)CC2)cc1` the “hERG current change (%, negative = inhibition) at 10uM” value was -41.2%.
`CCOC(=O)C1=C(N)Oc2cc(O)ccc2C1c1cccc([N+](=O)[O-])c1` (stereo not drawn) was tested, and the “hERG current change (%, negative = inhibition) at 10uM” value was -11.3%.
`COc1ccc(C2c3ccc(O)cc3Oc3ncn4nc(-c5ccccn5)nc4c32)cc1` (stereo not drawn) was tested, and the “hERG current change (%, negative = inhibition) at 10uM” value was 17.9%.
`Cc1ccc(S(=O)(=O)CCC(=O)OCC(=O)N2c3ccccc3NC(=O)C2(C)C)cc1` was tested, and the “hERG current change (%, negative = inhibition) at 10uM” value was 14%.
For `CCN(CC)c1ccc(-c2sc(Nc3ccccc3)n[n+]2-c2ccc(F)cc2)cc1.[Cl-]`, the “hERG current change (%, negative = inhibition) at 10uM” value was -71.6%.
For `C=CCOC(=O)C1=C(C)NC(=O)NC1c1ccc2c(c1)OCO2` (stereo not drawn), the “hERG current change (%, negative = inhibition) at 10uM” value was -11.9%.
`CC(C)Cn1c(=O)c2c(nc3n2CCCN3CCc2ccccc2)n(C)c1=O` was tested, and the “hERG current change (%, negative = inhibition) at 10uM” value was -76%.
With `CCOC(=O)c1cnn2c(N)c(C#N)cnc12` the “hERG current change (%, negative = inhibition) at 10uM” value was 13.9%.
`COc1ccc(CCNc2nc(-c3cccnc3)nc3ccccc23)cc1OC` was tested, and the “hERG current change (%, negative = inhibition) at 10uM” value was -1.54%.
`C=CCn1c(SCC2CCCCO2)nc2sc(CC)cc2c1=O` (stereo not drawn) was tested, and the “hERG current change (%, negative = inhibition) at 10uM” value was -2.19%.
For `COC(=O)Nc1ccc(S(=O)(=O)NNC(=O)c2c(O)c3ccccc3n(C)c2=O)cc1`, the “hERG current change (%, negative = inhibition) at 10uM” value was 25.9%.
`CN(CC(=O)Nc1ccccc1Br)C(=O)CCC1CCCC1` was tested, and the “hERG current change (%, negative = inhibition) at 10uM” value was 9.57%.
In the case of `N#C/C(=C(/O)CN1C(=O)c2ccccc2C1=O)c1nc2ccccc2[nH]1`, the “hERG current change (%, negative = inhibition) at 10uM” value is reported as 11.6%.
`COc1ccc(Nc2nc(Nc3ccc(OC)cc3OC)nc(N3CCN(C)CC3)n2)c(OC)c1` was tested, and the “hERG current change (%, negative = inhibition) at 10uM” value was -22.6%.
With `COc1ccccc1C(=O)N/C(=C\c1cn(S(=O)(=O)N(C)C)c2ccccc12)C(=O)NCCCN1CCOCC1` the “hERG current change (%, negative = inhibition) at 10uM” value was -7.58%.
For `CC(=O)c1cc(C(=O)N2CCCC(C(=O)c3ccc(Cl)cc3)C2)cs1` (stereo not drawn), the “hERG current change (%, negative = inhibition) at 10uM” value was -31.9%.
In the case of `COc1ccc2oc(=O)cc(CN3CCOCC3)c2c1`, the “hERG current change (%, negative = inhibition) at 10uM” value is reported as 18.3%.
`c1ccc2c(c1)Oc1ccccc1S2` was tested, and the “hERG current change (%, negative = inhibition) at 10uM” value was 14.7%.
In the case of `COc1cc(CN2CCC(CO)(CCOc3ccccc3)CC2)cc(OC)c1OC`, the “hERG current change (%, negative = inhibition) at 10uM” value is reported as -38.3%.
With `CCCC(=O)N(CCN1CCOCC1)c1nc2c(OC)ccc(OC)c2s1.Cl` the “hERG current change (%, negative = inhibition) at 10uM” value was -15.5%.
With `CC(C(=O)Nc1cccc(Br)c1)c1ccc([N+](=O)[O-])cc1` (stereo not drawn) the “hERG current change (%, negative = inhibition) at 10uM” value was -47.3%.
With `COC(=O)CNC(=O)C1CCN(S(=O)(=O)c2cnc[nH]2)CC1` the “hERG current change (%, negative = inhibition) at 10uM” value was -1.84%.
`CSc1cccc(NC(=O)C2CCCN(S(=O)(=O)c3cccs3)C2)c1` (stereo not drawn) was tested, and the “hERG current change (%, negative = inhibition) at 10uM” value was 3.76%.
In the case of `Cc1cc(C)nc(-n2nc(C)cc2NC(=O)CN2CCc3ccccc3C2)n1`, the “hERG current change (%, negative = inhibition) at 10uM” value is reported as -68.7%.
With `Cc1cc(C)c2nc(N3CCN(C(=O)c4ccco4)CC3)sc2c1` the “hERG current change (%, negative = inhibition) at 10uM” value was -28.5%.
With `O=C(COc1ccc2c(c1)oc(=O)c1ccccc12)NCCN1CCOCC1` the “hERG current change (%, negative = inhibition) at 10uM” value was -11%.
For `COc1cccc(CN2CCN(CCc3ccccc3)C(CCO)C2)c1OC` (stereo not drawn), the “hERG current change (%, negative = inhibition) at 10uM” value was -34.8%.
In the case of `O=C(NCC1CCN(Cc2ccccc2F)CC1)C1CCCN(c2ncnc3c2nc2n3CCCCC2)C1` (stereo not drawn), the “hERG current change (%, negative = inhibition) at 10uM” value is reported as -8.94%.
For `O=C(NCCNC1CCC(c2ccccc2)CC1)c1cccs1` (stereo not drawn), the “hERG current change (%, negative = inhibition) at 10uM” value was -35.2%.
`CC(C)N1CCc2c(sc(NC(=O)C3CCCCC3)c2C(N)=O)C1.Cl` was tested, and the “hERG current change (%, negative = inhibition) at 10uM” value was -21.7%.
For `O=[N+]([O-])c1cc(/C=N/n2cnnc2)ccc1N1CCCC1`, the “hERG current change (%, negative = inhibition) at 10uM” value was -38.7%.
With `CC1CCN(CC(O)COC2CC(C)CCC2C(C)C)CC1.Cl` (stereo not drawn) the “hERG current change (%, negative = inhibition) at 10uM” value was -70.4%.
For `COc1ccc(CN(C)C(=O)c2oc3ccccc3c2CSC)cc1F`, the “hERG current change (%, negative = inhibition) at 10uM” value was 14.4%.
In the case of `CC(C)c1ccc(NC(=S)N(C)CCc2ccccn2)cc1`, the “hERG current change (%, negative = inhibition) at 10uM” value is reported as -8.91%.
`CN(C)C(=S)SCC(=O)Nc1cccc(C(F)(F)F)c1` was tested, and the “hERG current change (%, negative = inhibition) at 10uM” value was -54.6%.
For `Cc1cc(-c2ccc(C)c(S(=O)(=O)NCCCN3CCN(c4ccccc4F)CC3)c2)on1`, the “hERG current change (%, negative = inhibition) at 10uM” value was 10.3%.
With `CCn1c(CCNC(=O)c2cccs2)nnc1SCC(=O)Nc1nc(-c2ccccc2)cs1` the “hERG current change (%, negative = inhibition) at 10uM” value was -52%.
`COc1ccc(C(=O)C2CCCN(Cc3cccn3-c3ccccn3)C2)cc1F` (stereo not drawn) was tested, and the “hERG current change (%, negative = inhibition) at 10uM” value was -78.5%.
For `COc1ccc(C2N(Cc3ccccc3)CCN2Cc2ccccc2)cc1[N+](=O)[O-]`, the “hERG current change (%, negative = inhibition) at 10uM” value was -29.9%.
In the case of `Cc1ccc(-c2cc(C(=O)NCCCn3ccnc3)c3cc(Br)ccc3n2)o1`, the “hERG current change (%, negative = inhibition) at 10uM” value is reported as -73.8%.
For `C/C(=N/NC(=O)CN1CCN(Cc2ccccc2Cl)CC1)c1ccco1`, the “hERG current change (%, negative = inhibition) at 10uM” value was -25.4%.
For `CC/C(=C\c1oc2cc3ccccc3cc2[n+]1CC)Nc1ccccc1.[I-]`, the “hERG current change (%, negative = inhibition) at 10uM” value was -78.1%.
In the case of `COc1ccc2nc(SCCN(C)C)[nH]c2c1.Cl`, the “hERG current change (%, negative = inhibition) at 10uM” value is reported as 12.3%.
`Cc1cc2nc(-c3cccnc3SCC(=O)NCc3ccco3)[nH]c2cc1C` was tested, and the “hERG current change (%, negative = inhibition) at 10uM” value was -5.15%.
`Cn1c(=O)oc2cc(S(=O)(=O)NCCC(=O)Nc3ccc4c(c3)OCCO4)ccc21` was tested, and the “hERG current change (%, negative = inhibition) at 10uM” value was 2.4%.
With `O=C(NCc1ccco1)c1cc2ccccc2o1` the “hERG current change (%, negative = inhibition) at 10uM” value was 11.8%.
For `CC(=O)O[C@H]1CC[C@H]2[C@@H]3CCc4cc(O)ccc4[C@H]3CC[C@]12C`, the “hERG current change (%, negative = inhibition) at 10uM” value was -5.79%.
With `Cc1ccc(NC(=O)C(C)Sc2nnc(-c3cccnc3)n2-c2ccccc2)cc1` (stereo not drawn) the “hERG current change (%, negative = inhibition) at 10uM” value was -81.4%.
In the case of `Cc1ccc(CN2CC(C(=O)N(C)CC(=O)Nc3cccc(F)c3)CC2=O)cc1` (stereo not drawn), the “hERG current change (%, negative = inhibition) at 10uM” value is reported as -7.16%.
For `O=C(CN1CCN(Cc2ccccc2F)C1=O)NC1CCCC1`, the “hERG current change (%, negative = inhibition) at 10uM” value was 1.87%.
`CC(C)CN(C(=O)CSc1nn(-c2ccc(Cl)cc2)c(=S)s1)C1CCS(=O)(=O)C1` (stereo not drawn) was tested, and the “hERG current change (%, negative = inhibition) at 10uM” value was -20.1%.
With `CC(=O)Nc1ccc(NC(=O)c2cc[n+]([O-])cc2)cc1` the “hERG current change (%, negative = inhibition) at 10uM” value was 25.2%.
In the case of `COC(=O)c1[nH]c2ccc(F)cc2c1NS(=O)(=O)c1ccc(F)c(C)c1`, the “hERG current change (%, negative = inhibition) at 10uM” value is reported as 0.344%.
`CC(C)Oc1ccc(C(CCNCc2ccc(O)cc2)c2ccccc2)cc1` (stereo not drawn) was tested, and the “hERG current change (%, negative = inhibition) at 10uM” value was -58.7%.
